High-throughput results: PubChem, several laboratories
This is a sample that favours compounds with a hit; in the whole collection about 2.5% have one here.
NPR1 activator: GC-A stimulated cGMP production enhancers – HEK293 GC-A cells, cGMP TR-FRET, EC30 ANP, primary screen; activation, % at 10 µM; AID 1671463, 2021; 0% at EC30 ANP, 100% saturating ANP; actives 0.14% (n = 370,000); Atrial natriuretic peptide receptor 1 (Homo sapiens), P16066; in the data active = activation above about 40%
HSF1 inhib: HSF1 inhibitors in luciferase reporter cells, primary screen, cell-based, NIH3T3, luminescence; NIH3T3-HGL HSE-luciferase, MG132-induced, luminescence 8 h; hits give low values; activity change, negative = inhibition, % at 7.5 µM (by protocol); actives 0.77% (n = 300,000);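 active = more than half of replicate wells show activity change below -50%, luminescence cut by over half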;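 note: luciferase reports HSF-1 transcriptional activity via heat shock element; 0% = median of DMSO wells and -100% = zero luminescence signal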
GC-B act: human GC-B receptor activators, primary screen, HEK293 GC-B cells, cGMP TR-FRET, EC30 CNP; activation, % at 10 µM; actives 0.11% (n = 370,000); Atrial natriuretic peptide receptor 2 (Homo sapiens), P20594; 0% at EC30 CNP, 100% saturating CNP;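 active = activation at 10 µM reaching about 35% in either raw or pattern-adjusted values, limit read from the data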
Target sequence (P20594 whole entry, looked up): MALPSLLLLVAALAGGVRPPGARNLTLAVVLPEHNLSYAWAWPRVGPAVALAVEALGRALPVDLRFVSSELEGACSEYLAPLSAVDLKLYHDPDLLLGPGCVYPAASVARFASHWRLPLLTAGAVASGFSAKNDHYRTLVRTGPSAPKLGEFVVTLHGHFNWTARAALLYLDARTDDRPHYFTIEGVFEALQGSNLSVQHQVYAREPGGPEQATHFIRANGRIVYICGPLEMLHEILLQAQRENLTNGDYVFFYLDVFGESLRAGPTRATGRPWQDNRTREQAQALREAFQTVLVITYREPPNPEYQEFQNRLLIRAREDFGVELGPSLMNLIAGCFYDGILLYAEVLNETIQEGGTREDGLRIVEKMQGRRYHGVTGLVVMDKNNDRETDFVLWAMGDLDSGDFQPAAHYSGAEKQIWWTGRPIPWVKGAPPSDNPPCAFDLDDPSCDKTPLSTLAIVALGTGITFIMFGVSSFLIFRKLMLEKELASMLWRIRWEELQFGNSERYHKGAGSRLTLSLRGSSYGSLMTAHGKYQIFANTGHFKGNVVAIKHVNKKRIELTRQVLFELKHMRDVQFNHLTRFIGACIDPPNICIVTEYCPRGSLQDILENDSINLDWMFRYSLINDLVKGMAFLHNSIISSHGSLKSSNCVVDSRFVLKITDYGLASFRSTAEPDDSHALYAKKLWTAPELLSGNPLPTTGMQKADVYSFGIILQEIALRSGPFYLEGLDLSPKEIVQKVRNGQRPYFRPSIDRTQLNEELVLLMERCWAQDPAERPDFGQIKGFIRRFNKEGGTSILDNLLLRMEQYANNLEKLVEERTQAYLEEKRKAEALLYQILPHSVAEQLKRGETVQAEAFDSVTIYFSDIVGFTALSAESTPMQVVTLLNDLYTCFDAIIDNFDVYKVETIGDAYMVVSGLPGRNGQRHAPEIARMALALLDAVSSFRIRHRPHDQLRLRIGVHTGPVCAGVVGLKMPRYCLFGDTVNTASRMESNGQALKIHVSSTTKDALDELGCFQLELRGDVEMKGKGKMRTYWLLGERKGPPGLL
aDG glyco act: activators of alpha-DG glycosylation, primary screen, uHTS, Pro5-aDG cells, AlphaScreen; alpha-DG glycosylation AlphaScreen (IIH6); 0% Pro5, 100% B10-LARGE cell signal; actives 0.22% (n = 360,000); activation, % at 10 µM;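 active = activation of at least 8% versus controls, or a plate z-score of at least 8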;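 note: Pro5 are CHO cells carrying HIG-tagged alpha-DG that lacks glycosylation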
Dyrk1A ADPGlo: rat Dyrk1A kinase inhibitors, primary screen, biochemical, single point, plate reader | Dual specificity tyrosine-phosphorylation-regulated kinase 1A (Rattus norvegicus), Q63470 | ADP-Glo luminescence, NFATc1 peptide | inhibition, % at 12.5 µM | actives 0.43% (n = 310,000); in the data active = inhibition above about 50%;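 note: plate controls were vehicle with enzyme for no effect and no enzyme for full effect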
HSF1 activator: HSF-1 activators, primary screen, NIH3T3-HGL cells, MG132 stress, luminescence, single point; NIH3T3-HGL HSF-1 luciferase reporter, 8 h; 100% = twice DMSO control signal; activation, % at 9 µM; actives 1.7% (n = 300,000);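 active = mean replicate activation of at least 50% with a set share of replicates each reaching 50%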;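 note: 0% = median of the neutral control wells and 100% = twice that signal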
Active calls of the source: *; x = no result shown.

SMILES | NPR1 activator | HSF1 inhib | GC-B act | aDG glyco act | Dyrk1A ADPGlo | HSF1 activator
O=C(CSc1nnc(-c2ccccc2F)o1)OCc1ccccc1 | 61* | -6 | -5 | 0 | 5 | -18
NC(N)=NS(=O)(=O)c1ccc(NC(=S)NC(=O)c2ccc(Br)cc2)cc1 | 3 | 86 | 1 | 0 | -5 | 114*
CCCCC(=O)Nc1ccc(NC(=O)c2ccccc2[N+](=O)[O-])cc1OC | -1 | 3 | -1 | 0 | 0 | 12
Cc1ccc(S(=O)(=O)c2c(C(=O)c3ccccc3)cnc3cc4c(cc23)OCCO4)cc1 | -4 | -66* | -3 | 0 | -8 | -74
O=C(Nc1ccccc1)C1CCN(S(=O)(=O)c2ccc3c(c2)OCCO3)CC1 | -3 | -9 | -7 | 0 | -3 | -3
O=C(CNS(=O)(=O)c1ccc(Br)s1)NCc1ccc(F)cc1 | 2 | 3 | 3 | 0 | -4 | 31
COCCNC(=O)c1ccc2ccccc2n1 | -1 | -5 | 1 | 0 | -10 | -3
COc1ccc(C(CCNC(C)c2ccccc2)c2ccc(F)cc2)cc1 (stereo unspecified) | -24 | 7 | -20 | 0 | -1 | 13
O=C(O)C1CCCCC1C(=O)Nc1ccc2c(c1)CCC2 (stereo unspecified) | 0 | 84 | 6 | 0 | -2 | 123*
CCOC(=O)Cc1nnc(Nc2cccc(C)c2)c2ccccc12 | -4 | 65 | 2 | 0 | -6 | 80*
c1ccc2c(c1)nnn1c3ccccc3nc21 | x | 29 | x | x | x | 62*
C/C=C/c1ccc(OCC(=O)Nc2cc(OC)c(OC)c(OC)c2)c(OC)c1 | 3 | -52* | -2 | 2 | 4 | -60
CCCc1ncc(C(O)c2ccc(OC)cc2)n1C (stereo unspecified) | -1 | -5 | -2 | 2 | x | -5
Cn1c(Cn2c(=O)sc3ccccc32)nnc1SCC(=O)N1CCOCC1 | 2 | -2 | 3 | 0 | -3 | 5
CCCCCn1c(CN2CCN(Cc3ccccc3)CC2)nc2c1c(=O)[nH]c(=O)n2C | -19 | 7 | -12 | 0 | -9 | 3
Cc1cccc(NC(=O)CN2C(=O)N/C(=C/c3cc(C)n(C(C)C)c3C)C2=O)c1 | 2 | -57* | 3 | 0 | x | -66
COc1cc(/C=C/C(=O)Nc2cccnc2)cc(OC)c1OC | 4 | 2 | 0 | 0 | 9 | 16
CN(Cc1ccccc1)C(=O)CCC1CCN(C(=O)CC2=CCCCC2)CC1 | 2 | 44 | -1 | 0 | -3 | 71*
COc1cccc(/C=N/N2C(=O)NC3(CCCCC3)C2=O)c1O | -1 | 1 | 0 | 0 | 3 | -2
Cc1cc(C)n2nc(C(=O)N/N=C/c3cccc(Cl)c3)nc2n1 | -5 | 21 | -7 | 0 | 2 | 56*
O=C(O)CN1C(=O)/C(=C\c2ccccc2OCc2ccc(Cl)cc2Cl)SC1=S | 2 | -66* | 2 | 0 | x | -70
Cc1nc2ccccc2c2oc(C(=O)Nc3ccc(C(C)C)cc3)cc12 | 0 | -7 | 7 | 2 | 6 | -9
O=C(CCl)Nc1cccc(Oc2cnccn2)c1 | 1 | -3 | 7 | 0 | 3 | 8
CCCCCCN1CC(=O)N2[C@@H](Cc3c([nH]c4ccccc34)C2(C)C)C1=O | 14 | -51* | 4 | 0 | -6 | -58
O=C(COc1ccccc1Cl)NCc1ccccc1 | -2 | 13 | 1 | 0 | -5 | 20
SMILES | NPR1 activator | HSF1 inhib | GC-B act | aDG glyco act | Dyrk1A ADPGlo | HSF1 activator
COC(=O)c1ccc2nc(-c3ccco3)c(Cc3ccc(C)cc3)n2c1 | 44* | x | 52* | 1 | x | x
Cc1sc(NC(=O)CSc2nnnn2C)c(C#N)c1C | 0 | 0 | 1 | 0 | 2 | 3
COCCn1c(=O)[nH]c(=O)c2c1nc(-c1cc(Br)c3c(c1)OCO3)n2Cc1ccccc1 | -6 | 22 | -2 | 0 | x | 59*
Cc1nc2ccccn2c1-c1ccnn1S(=O)(=O)c1ccc(F)cc1 | 9 | -67* | 12 | 2 | 1 | -71
Nc1nccc(NCCSCc2ccccc2)n1 | 0 | x | 0 | 2 | -6 | x
O=C(O)c1cc(OCc2ccccc2)cc(OCc2ccccc2)c1 | -4 | -4 | -4 | 0 | -1 | -8
CC1=C(C(=O)N2CCOCC2)C(c2ccc(O)cc2)NC(=S)N1 (stereo unspecified) | 32 | -10 | 41* | 0 | 4 | -3
O=C1/C(=C\c2ccccc2)SC(=S)N1CCC(=O)N1CCCCC1CCO (stereo unspecified) | -3 | 7 | -4 | 0 | x | 4
CC(=O)N1c2ccc(C)cc2C(c2ccccc2)CC1C (stereo unspecified) | -4 | 34 | -2 | 0 | x | 58*
O=C(NC1CCCC1)C(c1ccncc1)N(CCCN1CCOCC1)C(=O)c1ccc(-c2ccccc2)[nH]1 (stereo unspecified) | 5 | 22 | -3 | 0 | 4 | 29
CCOc1ccc(Nc2nc(Cc3nnc(SCC(N)=O)o3)cs2)cc1 | 4 | -2 | 3 | 0 | -2 | 1
Cc1ccc(C2CCC3(CCC(=O)N3CCOC(=O)Nc3cccc(C#N)c3)CC2)cc1 (stereo unspecified) | 2 | x | 2 | x | x | x
Cc1ccc(C(=O)NC(=S)NCC2CCCO2)cc1 (stereo unspecified) | 0 | 40 | -2 | 0 | 7 | 89*
O=C(Cc1ccccc1F)Nc1cccc2cccnc12 | 1 | -1 | 7 | 0 | 16 | -23
CCCCn1c(N)c(N(CCOC)C(=O)Cn2c(=O)cnc3ccccc32)c(=O)[nH]c1=O | 4 | x | -2 | 0 | -5 | x
Cc1cc(C)c2c(N)c(-c3nc4ccccc4[nH]3)sc2n1 | 1 | 33 | -1 | 0 | 3 | 73*
C=CS(=O)(=O)c1ccc(Oc2ccc(S(=O)(=O)C=C)cc2)cc1 | -1 | -93* | 0 | 0 | 0 | -92
O=C(Nc1ccc(F)cc1)N1CCOCC1 | 1 | -53* | 1 | 0 | -4 | -64
Cc1ccc(CSc2nc3ncccc3[nH]2)cc1 | 0 | 46 | 4 | 0 | 1 | 77*
